Calb biofilm kill – clotrimazole potentiators killing Candida biofilms, primary screen, with clotrimazole, Alamar Blue; C. albicans biofilm + clotrimazole; inhibition, % at 6 µM; 85,000 tested, 0.14% active; AID 834, 2007;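 active = inhibition above 20%; inactive = inhibition below 20%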;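 note: preformed 24 hr biofilms exposed to compound for 48 hr; 0% = biofilm without compound and 100% = blank killed by clotrimazole plus chlorhexidine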
ERa coact pot – enhancers of ERα–SRC-1 coactivator binding, primary screen, biochemical, TR-FRET, ERα LBD, low estradiol; 86,000 tested, 1.3% active; Estrogen receptor (Homo sapiens), P03372; coactivator binding (% of control), % at 25.6 µM; TR-FRET ERalpha-LBD/SRC-Cy5 coactivator binding, 2 h; 100 = basal binding, no effect; AID 639, 2007; in the data active = activity above about 200%;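 note: binding measured in presence of low estradiol as agonist stimulus; 0% = peptide alone without receptor and 100% = receptor with peptide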
Smad3 inh – Smad3/FoxH1 peptide binding inhibitors, primary screen, biochemical, TR-FRET; Mothers against decapentaplegic homolog 3 (Homo sapiens), P84022; 88,000 tested, 0.29% active; inhibition, % at 25 µM; TR-FRET Smad3/Dy647-FoxH1 peptide binding, europium anti-His;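 active = compounds that reduce the energy-transfer binding signal between the protein and its labelled peptide by more than half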;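 note: 0% = Smad3 plus labelled peptide maximal FRET and 100% = peptide-only background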
ERa coact inh – ERα–SRC-1 coactivator interaction inhibitors, primary screen, biochemical, TR-FRET, ERα LBD, estradiol-bound; Estrogen receptor (Homo sapiens), P03372; TR-FRET ER-alpha LBD / SRC-1 peptide; inhibition, % at 25.6 µM; 86,000 tested, 1.7% active; in the data active = inhibition above about 50%;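 note: 0% = receptor plus peptide control and 100% = peptide only without receptor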
ERb coact inh – inhibitors of ERβ-SRC1 coactivator interaction, primary screen, biochemical, TR-FRET, ERβ LBD, SRC-1 peptide | 86,000 tested, 1.3% active | Estrogen receptor beta (Homo sapiens), Q92731 | inhibition, % at 25.6 µM | TR-FRET ER-beta LBD / SRC1-Cy5 peptide binding; receptor agonist-loaded with 1 µM estradiol;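 active = compounds whose percent inhibition of the receptor-coactivator binding signal exceeds about 50% in the single-dose screen, limit read from the data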;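 note: 0% = receptor plus peptide wells without compound and 100% = peptide-only wells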
FAK blocker – FAK kinase inhibitors, primary screen, biochemical; Focal adhesion kinase 1 (Homo sapiens), Q05397; biochemical FAK kinase activity assay; 97,000 tested, 0.84% active; AID 727, 2007; inhibition, %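 (tested at 7 µM)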; in the data active = inhibition above about 19%;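 note: 0% = DMSO and 100% = reference compound high control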
Target sequence (Q05397 whole entry, looked up): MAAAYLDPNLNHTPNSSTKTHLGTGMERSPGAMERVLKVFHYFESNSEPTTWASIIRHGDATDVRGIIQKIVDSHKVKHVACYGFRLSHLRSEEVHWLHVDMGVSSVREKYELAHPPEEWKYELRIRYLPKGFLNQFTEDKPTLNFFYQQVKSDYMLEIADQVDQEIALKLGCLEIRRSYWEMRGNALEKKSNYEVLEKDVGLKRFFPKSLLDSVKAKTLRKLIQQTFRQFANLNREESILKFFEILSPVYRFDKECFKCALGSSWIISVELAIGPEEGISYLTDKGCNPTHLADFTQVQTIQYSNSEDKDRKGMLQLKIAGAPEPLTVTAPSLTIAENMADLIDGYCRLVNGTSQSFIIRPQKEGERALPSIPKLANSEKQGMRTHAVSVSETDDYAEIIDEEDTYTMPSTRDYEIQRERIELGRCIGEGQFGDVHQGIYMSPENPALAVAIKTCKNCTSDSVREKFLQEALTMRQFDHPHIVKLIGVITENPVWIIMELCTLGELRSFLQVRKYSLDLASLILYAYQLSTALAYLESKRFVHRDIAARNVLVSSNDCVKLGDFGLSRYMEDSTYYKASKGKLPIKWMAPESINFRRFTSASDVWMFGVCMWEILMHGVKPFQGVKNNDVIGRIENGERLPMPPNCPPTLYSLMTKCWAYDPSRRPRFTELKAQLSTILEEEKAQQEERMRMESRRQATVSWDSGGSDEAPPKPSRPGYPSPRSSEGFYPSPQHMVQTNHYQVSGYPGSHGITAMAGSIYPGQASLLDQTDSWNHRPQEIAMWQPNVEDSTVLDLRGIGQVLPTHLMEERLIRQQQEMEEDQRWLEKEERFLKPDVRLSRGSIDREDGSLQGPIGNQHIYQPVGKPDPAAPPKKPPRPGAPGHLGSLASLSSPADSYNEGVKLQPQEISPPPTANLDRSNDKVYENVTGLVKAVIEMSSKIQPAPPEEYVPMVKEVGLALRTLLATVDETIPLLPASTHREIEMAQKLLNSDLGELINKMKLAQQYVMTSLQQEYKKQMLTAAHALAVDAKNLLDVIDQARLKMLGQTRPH
An asterisk follows results filed as active; / = no result given; [ ] = another dose, or the depositor's remark. Most compounds without a hit are left out; they make up all but 3.3% or so of the library.

SMILES | Calb biofilm kill | ERa coact pot | Smad3 inh | ERa coact inh | ERb coact inh | FAK blocker
CCNc1nnc(-c2ccccc2OC)s1 | 4 | 73 | -10 | 6 | 73*[fluorescence artefact?] | -2
CCn1cc(Br)c(C(=O)Nc2cccc(SC)c2)n1 | 3 | 131 | -9 | -6 | -5 | 6
COc1ccc2c(c1)c(=O)oc1cc(OCC(=O)N3CCc4ccccc4C3)ccc12 | -6 | 237*[fluorescence artefact?] | -16 | 71*[fluorescence artefact?] | 62* | 13
Cc1cc([N+](=O)[O-])cc2ncccc12 | / | / | / | / | / | -3
O=C(CCN1CCCCC1)N1CCc2c([nH]c3ccccc23)[C@H]1c1cccnc1 | / | / | -8 | / | / | /
Cc1ccc(N2CSC3=C(C#N)C(c4cccs4)CC(=O)N3C2)cc1 (centres undefined) | 8 | 93 | 16 | -10 | 1 | -9
CCC1S/C(=N\S(=O)(=O)c2cccs2)N(C2CCCCC2)C1=O (centres undefined) | -2 | 87 | -6 | -2 | -9 | -2
CC(=O)c1cccc(NC(=O)CN(c2ccccc2F)S(C)(=O)=O)c1 | -4 | 102 | -1 | -3 | 2 | -1
Nc1cccc(-n2nncc2-c2ccccc2)c1 | 1 | 117 | -5 | -3 | -5 | 4
COc1ccc(-c2nc(-c3ccc(NC(=O)c4ccc(Br)o4)cc3)no2)cc1OC | -5 | 151 | 5 | 22 | 2 | 0
Cc1cc(C)c(O)c(Cc2cccc(Cc3cc(C)cc(C)c3O)c2O)c1 | / | / | 4 | / | / | /
CC1CCCN(S(=O)(=O)c2ccc(S(=O)(=O)NC(C)c3cccs3)cc2)C1 (centres undefined) | / | / | / | / | / | 0
CCCCOC(=O)c1c(C)oc2ccc(NS(=O)(=O)c3ccc4c5c(cccc35)C(=O)N4)cc12 | 9 | 54 | 15 | 45 | 53* | 5
CCOC(=O)c1c(C)[nH]c(O)c1C=Nc1ccc(Cl)cc1 | / | / | / | / | / | 14
Cc1ccc(-n2c(C)cc(C3N=C(N)Nc4nc5ccccc5n43)c2C)c(C)c1 (centres undefined) | 9 | 53 | 11 | 53*[fluorescence artefact?] | 26 | 7
Cc1cc(-c2nnc3sc(-c4ccc(Cl)cc4Cl)nn23)n[nH]1 | 7 | 360* | -53 | 23 | 25 | 10
O=[N+]([O-])c1cc(Cc2cc([N+](=O)[O-])c3cccnc3c2O)c(O)c2ncccc12 | / | / | 99* | / | / | /
CCC(=O)Nc1c(C#N)c2nc3ccccc3nc2n1C1CCCCC1 | 7 | 101 | 13 | 65*[fluorescence artefact?] | 34 | 17
Cc1n[nH]c(C)c1S(=O)(=O)N(CC(=O)N1CCc2ccccc21)c1ccc(C(C)C)cc1 | 4 | 56 | 8 | 54*[fluorescence artefact?] | 50* | 0
C[C@H](CCC(=O)O)[C@@H]1CC[C@@H]2[C@H]3CC[C@@H]4C[C@H](O)CC[C@@]4(C)[C@@H]3CC[C@]21C | / | / | 5 | / | / | /
CCOC(=O)n1c(=O)n(Cc2ccc(Cl)c(Cl)c2)c2ccccc21 | / | / | / | / | / | 14
O=C(O)[C@H](Cc1ccc(O)c([N+](=O)[O-])c1)N1C(=O)c2ccccc2C1=O | / | / | 9 | / | / | /
COc1ccc(NC(=O)C(NC(C)=O)C(=O)NCc2ccc(F)cc2)cc1 (centres undefined) | / | / | / | / | / | -4
CSC1=N/C(=C\c2ccccc2F)C(=O)S1 | 7 | 108 | -10 | -4 | -10 | 2
Cc1ccc(-n2c(O)c(C=Nc3ccc4c(c3)OCO4)c3ccccc3c2=O)cc1C | / | / | / | / | / | -4
SMILES | Calb biofilm kill | ERa coact pot | Smad3 inh | ERa coact inh | ERb coact inh | FAK blocker
CC(=O)N1CCC(N(C(=O)Nc2c(F)cccc2F)C(C)C)CC1 | 10 | 102 | 2 | -8 | 2 | -1
Cc1ccc(N(Cc2ccccc2)Cc2ccccc2)cc1 | / | / | 6 | / | / | /
COCCSc1ccccc1C(=O)Nc1cc(C)on1 | -3 | 62 | -6 | -36 | 96*[fluorescence artefact?] | 1
CC(C)(C)NC(=O)c1ccccc1-c1nc(-c2ccccc2Cl)no1 | 5 | 113 | -4 | -2 | -9 | 7
O=S(=O)(Nc1nccs1)c1cc(Cl)ccc1Cl | 10 | 51 | 4 | 56* | 51* | 6
Brc1ccc(-c2nnc(-c3cccnc3)c3conc23)cc1 | -1 | 82 | 3 | 69* | 25 | -1
Cn1c(SCC(=O)NC(=O)NCc2ccco2)nnc1-c1ccccc1 | -1 | 142 | -11 | 59*[fluorescence artefact?] | 52*[fluorescence artefact?] | 15
CC1CC(C)CN(C(=O)c2ccc3c(c2)N(Cc2ccccc2)CCS3)C1 (centres undefined) | 14 | 91 | -5 | 5 | 5 | 3
CCOC(=O)c1ccc(NC(=O)Cn2nnc(-c3ccccc3)n2)cc1 | 2 | 104 | -1 | 9 | 7 | -2
O=C(N1CCOCC1)N1CCN(Cc2ccccc2)CC1 | 0 | 545*[fluorescence artefact?] | -2 | -5 | -6 | 5
CCCCCCN=CC1=C(O)C(C(=O)OC)C(C)(C)CC1=O (centres undefined) | 7 | 54 | 9 | 42 | 60* | 0
NC(=O)c1c(NC(=O)c2cccs2)sc2c1CCCCCC2 | -3 | 144 | 11 | 60* | 33 | /
O=C1c2cccc3cccc(c23)C(=O)N1c1nccs1 | 11 | 128 | 8 | 4 | -7 | 0
CCCc1cc(=O)oc2cc(OCC(=O)N3CCc4ccccc43)ccc12 | 3 | 335*[fluorescence artefact?] | -125 | 12 | 20 | 1
Cc1cccc(N2CCN(C(=O)c3cc4c(=O)n(C)c5ccccc5c4n3C)CC2)c1C | 17 | 312* | -22 | 14 | 28 | 0
CN(C)C[C@H]1CCC[C@@H](CN(C)C)C1=O | / | / | 8 | / | / | /
Cc1cc(C)cc(NS(=O)(=O)c2ccc3[nH]c(=O)[nH]c3c2)c1 | 4 | 97 | 8 | -17 | -4 | -1
Cc1ccc(-c2nn3c(-c4ccco4)nnc3c3ccccc23)cc1S(=O)(=O)NCC1CCCO1 (centres undefined) | 4 | 218* | -4 | 55*[fluorescence artefact?] | 30 | 7
O=C1NC(c2ccc(Br)cc2)Nc2sc3c(c21)CCC3 (centres undefined) | 5 | 26 | 1 | 51* | 64* | -1
O=c1c(N2CCCCC2)coc2ccccc12 | 6 | 109 | -2 | -6 | 5 | -1
CCOC(=O)c1[nH]c(C(=O)O)c(CCN(CC)CC)c1C | / | / | / | / | / | 8
COc1ccccc1CN1C(=O)c2ccncc2C1=O | 7 | 98 | 6 | -19 | 71*[fluorescence artefact?] | -1
COCCn1c(-c2ccc(-c3ccccc3Cl)o2)nc2c1c(=O)[nH]c(=O)n2CC(C)C | 5 | 208* | 17 | 8 | 9 | -7
Cn1c(=O)c2c(ncn2CCSS(=O)(=O)O)n(C)c1=O | / | / | 13 | / | / | /
O=C(NCCO)c1ccc2nc(-c3ccco3)c(-c3ccco3)nc2c1 | 4 | 16 | 16 | 64* | 87*[fluorescence artefact?] | 7
Cc1ccc(C2NC(=O)c3c(sc4c3CCN(C)C4)N2)s1 (centres undefined) | 2 | 29 | -25 | 54*[fluorescence artefact?] | 36 | 1

From PubChem
